The record followed here is PubChem BioAssay AID2283097 (EPA ToxCast).

Each structure is given as a SMILES string. Inconclusive results are not listed. Active and inactive are the calls of the source. Rule for the calls: active = hit-call score of the fitted dose curve at least 0.9, where 1 is the maximum; inconclusive = response in the unintended direction; inactive = score below 0.9.

The term AC50 denotes the concentration giving half of the maximal activity seen.

The test deals with human CYP1B1, CYP1B1 (gene 1545) (UniProt Q16678). The experiment in a line: NVS_ADME_hCYP1B1: NovaScreen (NVS) CYP450-related Enzyme Activity (ADME) Assay for human CYP1B1. The procedure:
NVS_ADME_hCYP1B1 is a biochemical, single-readout assay that uses extracted gene-proteins in a cell-free assay. Measurements were taken 1 hour after chemical dosing in a 96-well plate.NVS_ADME_hCYP1B1 is one of one assay component(s) measured or calculated from the NVS_ADME_hCYP1B1 assay. It is designed to make measurements of enzyme activity, a form of enzyme reporter, as detected with fluorescence intensity signals by Fluorescence technology.Data from the assay component NVS_ADME_hCYP1B1 was analyzed into 1 assay endpoint. This assay endpoint, NVS_ADME_hCYP1B1, was analyzed in the positive analysis fitting direction relative to Acetonitrile as the negative control and baseline of activity. Using a type of enzyme reporter, loss-of-signal activity can be used to understand changes in the enzymatic activity as they relate to the gene CYP1B1. Furthermore, this assay endpoint can be referred to as a primary readout, because this assay has produced multiple assay endpoints where this one serves a enzymatic activity function. To generalize the intended target to other relatable targets, this assay endpoint is annotated to the cyp intended target family, where the subfamily is xenobiotic metabolism. […]

Chain of human CYP1B1, CYP1B1 (gene 1545) (Q16678 whole entry, looked up): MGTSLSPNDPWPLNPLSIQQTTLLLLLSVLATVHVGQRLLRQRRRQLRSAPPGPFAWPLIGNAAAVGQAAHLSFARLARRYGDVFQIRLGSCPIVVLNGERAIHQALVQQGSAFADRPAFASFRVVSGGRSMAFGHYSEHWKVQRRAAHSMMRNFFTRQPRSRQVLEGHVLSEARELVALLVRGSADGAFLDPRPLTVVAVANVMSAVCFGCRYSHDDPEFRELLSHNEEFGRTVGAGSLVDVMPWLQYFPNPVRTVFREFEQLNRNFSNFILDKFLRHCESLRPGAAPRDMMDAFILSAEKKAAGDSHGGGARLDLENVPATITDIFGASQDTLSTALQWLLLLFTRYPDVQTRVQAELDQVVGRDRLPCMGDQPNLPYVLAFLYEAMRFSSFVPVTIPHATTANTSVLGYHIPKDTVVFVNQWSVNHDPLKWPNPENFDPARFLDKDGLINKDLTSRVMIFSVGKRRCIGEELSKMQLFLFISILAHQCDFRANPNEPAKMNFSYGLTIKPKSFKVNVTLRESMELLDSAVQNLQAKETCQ

With `c1ccc2[nH]c(-c3cscn3)nc2c1`, the AC50 was 6.26 µM (active). Then `C#CCOC(=O)[C@@H](C)Oc1ccc(Oc2ncc(Cl)cc2F)cc1`, with 2.14 µM (active).
